Among the test systems are DU-145 prostate; K-562 leukemia; MALME-3M melanoma; MDA-MB-231 breast; RXF 393 renal; SF-268 CNS; SF-295 CNS; SF-539 CNS; UACC-257 melanoma; M14 melanoma; HCT-15 colon; HT29 colon; SNB-75 CNS; U251 CNS; PC-3 prostate; SK-MEL-5 melanoma; UACC-62 melanoma; LOX IMVI melanoma; SK-MEL-28 melanoma; SNB-19 CNS.
Holding throughout (test): NCI-60 one-dose screen, 48 h (100 = growth as untreated, 0 = no growth, -100 = all killed)
Common to all, as to conditions: 10 µM unless noted

The structures appear in SMILES notation. This is part of a sample that, as a whole, favours compounds with a hit. Of some 83,000 tested, about 20% had one in any assay.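 Interpretation: 100, growth as untreated; towards 0, rising growth inhibition; 0, no net growth; 0 to -100, cell death. Compounds scoring below 10 were considered active.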 A number with no mark means an inactive call. Active and inactive are the calls of the source.

8 compounds from PubChem BioAssay (NCI) can be followed below.

In the case of `CCOC(=O)c1c2ncccc2n2c(=O)n(-c3ccc(Cl)cc3)nnc12`, the growth with DU-145 prostate is 112%; in the test with K-562 leukemia it was 77.7%; in the test with MALME-3M melanoma it was 95.7%; in the test with MDA-MB-231 breast it was 91.2%; with RXF 393 renal it was 104%; in the test with SF-268 CNS it was 72.3%. Also, the growth with SF-295 CNS was 9.85% (active); in the test on SF-539 CNS, 47.8%; in the test on UACC-257 melanoma, 102%; with M14 melanoma it was 81.1%; with HCT-15 colon it was 96.6%; in the test with HT29 colon, 108%. In addition, the growth was 86.7% in the test with SNB-75 CNS; 95.1% with U251 CNS; 95.6% in the test on PC-3 prostate; 85.8% in the test with SK-MEL-5 melanoma; 46.6% in the test on UACC-62 melanoma; 41.1% in the test on LOX IMVI melanoma. In the test on SK-MEL-28 melanoma, the growth is 115%.

In the case of `COc1ccc(-n2c(C)nc3c(c(C)nn3-c3ccccc3)c2=O)cc1`, the growth was 0.999% (active) in the test with DU-145 prostate; 8.9% (active) in the test with K-562 leukemia; 63.7% with MALME-3M melanoma; 31.9% with MDA-MB-231 breast; 19.7% in the test on RXF 393 renal; 30.3% in the test on SF-268 CNS. The growth in the test with SF-295 CNS was 3.34% (active); with SF-539 CNS, -1.28% (active); with UACC-257 melanoma, 60%; with M14 melanoma, 10.4%; with HCT-15 colon, 7.97% (active); in the test with HT29 colon, -15.6% (active). The growth was 26.7% in the test with SNB-75 CNS; 60.7% in the test with SNB-19 CNS; 26.7% with PC-3 prostate; -17.1% (active) in the test on SK-MEL-5 melanoma; 51.6% in the test on UACC-62 melanoma; 16.6% in the test on LOX IMVI melanoma. Also, the growth with SK-MEL-28 melanoma was 67.4%.

Regarding `O=C(O)c1ccc2c(c1Sc1ccccc1)C(=O)c1ccccc1C2=O`, the growth is 107% in the test on DU-145 prostate; 112% in the test on K-562 leukemia; 83.4% in the test with MALME-3M melanoma; 90.1% with MDA-MB-231 breast; 98.6% in the test with RXF 393 renal; 101% with SF-268 CNS. Also, the growth in the test on SF-295 CNS was 91.3%; in the test on SF-539 CNS it was 84.5%; in the test on UACC-257 melanoma, 96.3%; in the test on M14 melanoma it was 107%; in the test on HCT-15 colon, 109%; in the test with HT29 colon, 96%. Moreover, the growth in the test on SNB-75 CNS is 78.1%; in the test on U251 CNS it was 103%; with PC-3 prostate, 88.3%; in the test with SK-MEL-5 melanoma, 93.6%; in the test with UACC-62 melanoma, 87.5%; with LOX IMVI melanoma, 89.5%. Further, in the test on SK-MEL-28 melanoma, the growth was 139%.

As for `COc1ccc(-c2cc(-c3cccnc3)nc3sc4c(=O)n(-c5ccc(C)cc5)cnc4c23)cc1OC`, the growth in the test with DU-145 prostate was 101%; in the test on K-562 leukemia it was 111%; in the test on MALME-3M melanoma it was 102%; in the test on MDA-MB-231 breast it was 90.1%; in the test with RXF 393 renal, 98.5%; in the test with SF-268 CNS, 100%. In addition, the growth was 101% with SF-295 CNS; 89.4% in the test with SF-539 CNS; 104% in the test on UACC-257 melanoma; 99% with M14 melanoma; 94.2% with HCT-15 colon; 104% with HT29 colon. In addition, the growth in the test with SNB-75 CNS was 74.9%; with U251 CNS, 103%; with PC-3 prostate, 91.2%; with SK-MEL-5 melanoma, 94.2%; in the test with UACC-62 melanoma it was 97.3%; with LOX IMVI melanoma, 97.9%. In the test on SK-MEL-28 melanoma, the growth was 89.3%.

For the compound `CCOC(=S)SCc1ccc(Cl)cc1`, the growth with DU-145 prostate is 106%; in the test with K-562 leukemia, 110%; in the test on MALME-3M melanoma, 107%; in the test on MDA-MB-231 breast, 85.4%; in the test with RXF 393 renal it was 87.6%; with SF-268 CNS, 106%. Moreover, the growth in the test with SF-295 CNS is 89.4%; in the test on SF-539 CNS it was 114%; with UACC-257 melanoma, 100%; in the test on M14 melanoma it was 99.1%; with HCT-15 colon it was 94.8%; in the test on HT29 colon, 103%. Moreover, the growth in the test on SNB-75 CNS is 76.5%; in the test on U251 CNS, 90.5%; in the test on PC-3 prostate it was 81.7%; with SK-MEL-5 melanoma it was 106%; in the test with UACC-62 melanoma it was 95.5%; with LOX IMVI melanoma, 99.3%. Besides, the growth in the test with SK-MEL-28 melanoma is 114%.

Turning to `COc1ccc(-c2cc(NC(=O)Nc3ccc(O)cc3)no2)cc1`, the growth in the test with DU-145 prostate is 66.7%; in the test with K-562 leukemia it was 29.2%; in the test on MALME-3M melanoma it was 78%; in the test with MDA-MB-231 breast it was 67.5%; with RXF 393 renal, 90.9%; in the test with SF-268 CNS, 62.2%. Besides, the growth in the test with SF-295 CNS is 58.9%; with SF-539 CNS it was 69.5%; in the test with UACC-257 melanoma it was 84.6%; with M14 melanoma, 35.1%; with HCT-15 colon, 49.5%; in the test with HT29 colon, 98.8%. The growth with SNB-75 CNS is 62.6%; with SNB-19 CNS, 91.5%; in the test with PC-3 prostate, 57.6%; in the test with SK-MEL-5 melanoma, 82.3%; in the test on UACC-62 melanoma it was 44.5%; in the test with LOX IMVI melanoma, 7.79% (active). Also, the growth in the test on SK-MEL-28 melanoma is 101%.

Regarding `OCCNCCNc1c2ccccc2nc2ccccc12`, the growth in the test on DU-145 prostate is 88.3%; in the test on K-562 leukemia, 69.8%; in the test with MALME-3M melanoma, 42.1%; in the test on MDA-MB-231 breast it was 57.9%; with RXF 393 renal, 102%; in the test on SF-268 CNS, 55.9%. The growth in the test with SF-295 CNS is 95.4%; with SF-539 CNS it was 69.8%; in the test on UACC-257 melanoma, 102%; with M14 melanoma, 90.9%; in the test with HCT-15 colon it was 97.2%; in the test with HT29 colon, 58%. The growth with SNB-75 CNS is 93.3%; in the test with U251 CNS, 55.3%; in the test on PC-3 prostate it was 87.5%; in the test with SK-MEL-5 melanoma, 88.4%; with UACC-62 melanoma, 66.6%; in the test on LOX IMVI melanoma, 37.8%. In addition, the growth with SK-MEL-28 melanoma is 114%.

Regarding `Nc1cc(-c2nc3sccn3c2-c2ccnc(NCCCNS(=O)(=O)c3ccc(F)cc3)n2)ccc1F`, the growth with DU-145 prostate was 58.6%; in the test on K-562 leukemia, 26.8%; in the test with MALME-3M melanoma it was 37.1%; with MDA-MB-231 breast, 62.5%; with RXF 393 renal, 52.1%; in the test with SF-268 CNS, 62%. In addition, the growth was 67.5% with SF-295 CNS; 73.2% in the test on SF-539 CNS; 57.9% in the test on UACC-257 melanoma; 31% in the test with M14 melanoma; 28.3% in the test on HCT-15 colon; 17.8% in the test with HT29 colon. Besides, the growth in the test on SNB-75 CNS is 68.7%; in the test on SNB-19 CNS it was 88%; with PC-3 prostate, 48.6%; in the test with SK-MEL-5 melanoma, 27.2%; in the test with UACC-62 melanoma it was 21.2%; in the test on LOX IMVI melanoma, 34.1%. The growth with SK-MEL-28 melanoma is 50.7%.
